The test addresses AMP-activated protein kinase, AMPK (Homo sapiens) (UniProt P54646+O43741+P54619+Q9UGJ0+Q9Y478+Q13131+Q9UGI9). The experiment in a line: AMP-dependent Kinase enzyme assay. An in vitro enzyme assay that detects ADP turnover that is directly proportional to AMPK activity. This uses naive AMPK that is activated during the assay with MK-8722. Format: functional. Also noted: scale not given: direction of the effect not stated beside the values. To be noted: 30 µM.
For `Cc1nnc(CN(C)CC(=O)N2CCCN(C3CCCC3)CC2)n1C`, the Percent Effect is -11.4%.
With `Cc1ccccc1C(=O)NC[C@@H]1CCN(C(=O)C2(O)CCCC2)C[C@H]1O`, the Percent Effect is 2.29%.
As for `Cc1ccncc1CN1CCOCC1c1[nH]ncc1C` (stereo not given), the Percent Effect was 17%.
Under `Cc1cc(C)n2c(CNCCNc3ccccc3)cnc2n1` stands -15.1%; under `Cc1ncc(CC(=O)N2CCCCC2CCN2CCCC2)c(=O)[nH]1` (stereo not given), 0.508%.
As for `COc1ccc2c(c1)Cc1c-2nc(N)c(C#N)c1C1CCOC1` (stereo not given), the Percent Effect is -32.8%.
With `CC(CCc1ncnn1Cc1cccc(Cl)c1)N1CCCC1` (stereo not given) the figure was 7.16%; with `Cc1cc(=O)[nH]c(-n2nc(-c3cccs3)cc2N)n1`, -13.8%.
Regarding `CCCn1cc(NC(=O)c2cccc(CN3CC=CC3)c2)nn1`, the Percent Effect came to 3.97%.
Under `O=C(C1CNCCN1C(=O)CCOc1ccccc1)N1CCOCC1` (stereo not given) stands 13%; under `Cc1cc(N2CCOC(c3ccc(N(C)C)cn3)C2)nc(N)n1` (stereo not given), 7.96%; under `CCc1ccc2nc(C)cc(C(=O)NC3CCNC3=O)c2c1` (stereo not given), -4.37%.
Consider `N#Cc1ccc(CN(CCF)Cc2cccc(F)c2)cc1`, for which the Percent Effect is -7.25%.
With `CC(C)c1ccccc1NC(=O)N1C[C@@H]2CC[C@H](C1)N(C)C2=O` the figure was -7.67%; with `Cn1cccc1C(=O)NCc1ccnc(C2CCCOC2)n1` (stereo not given), 6.83%.
On to `CCN1CC(CN(C)c2cc(C)nc(N)n2)Oc2ccccc21` (stereo not given), for which the Percent Effect was found to be 3.94%.
On to `Cc1cc(C)n(C2CCN(C(=O)c3cn4ccsc4n3)C2)n1` (stereo not given), for which the Percent Effect was -11.9%.
With `Cc1cccc(C(C(=O)NC(C)(C)CN2CCCC2)N(C)C)c1` (stereo not given) the figure was -15.9%.
Under `CCCS(=O)(=O)N1CCCN(CCCOC)CC1` stands 11.7%; under `O=C(CCc1nnc(-c2ccsc2)o1)NCC1CCN(C2CC2)C1` (stereo not given), 4.06%; under `COc1nccc(N2CC[C@@H](N3CCC(O)CC3)[C@H](O)C2)c1C#N`, 5.62%.
`COc1ccc(C)nc1NC(=O)CCc1c(C)nn(C)c1C`: the Percent Effect was -7.06%.
With `CC[C@@H](CO)NC(=O)c1cc(COc2ccc(OC)cc2Cl)[nH]n1` the figure was -0.681%; with `Cc1cc(C)n(CCN(C)c2ccc(-c3nc(C4CC4)no3)cn2)n1`, 5.62%; with `COCc1cc(N(C)Cc2cc(C(C)(C)C)n[nH]2)ncn1`, -7.3%.
Under `CC(Oc1ccc2c(c1)OCO2)C(=O)N1CCC(c2ncc[nH]2)CC1` (stereo not given) stands 4.41%; under `CC(O)C1CCN(C(=O)CCOc2ccccc2F)CC1` (stereo not given), 4.43%.
With `NC1CCCc2c1cnn2-c1cc(F)cc(F)c1` (stereo not given) the figure was 10.6%; with `CN(C(=O)c1ccc2c(c1)nc(N1CC[C@H](O)C1)n2C)C1CCSCC1`, 9.79%.
Turning to `COCCCC1(CO)CCCN(C(=O)c2cnc3c(c2)CCCC3)C1` (stereo not given), the Percent Effect is -2.32%.
`O=C(CCn1cccn1)NCCOc1ncc(Cl)cc1Cl`: the Percent Effect was 2.54%.
`CC(C)Cc1nc(C[S+]([O-])CC(=O)NCc2ccccc2)no1` (stereo not given): the Percent Effect came out at 0.747%.
Regarding `Cc1ccc(C(C)NC(=O)N2CCCN(CC(F)F)CC2)s1` (stereo not given), the Percent Effect was -1.15%.
Consider `CC(C)(C)NC(=O)CN1CCCNCC1`, for which the Percent Effect is -0.0888%.
With `O=C(NCc1nc[nH]n1)c1cc(COc2cccc(C(F)(F)F)c2)[nH]n1`, the Percent Effect is -6.06%.
Under `COc1cccc(C(=O)N2CCN(C(=O)CCCc3cn[nH]c3)CC2)c1` stands -1.35%.
With `CC(C)(C)C(NC(=O)CCS(C)(=O)=O)c1ccc(F)cc1F` (stereo not given) the figure was 0.0332%; with `Cc1nc(COc2ccc(N(C)S(C)(=O)=O)cc2)sc1C`, -7%; with `CN1CCN(c2ncc(CNCCCc3cccc(F)c3)cn2)CC1`, 4.72%.
As for `O=C(CCn1ccnc1)N1CCCC(n2cncn2)C1` (stereo not given), the Percent Effect came out at 11.8%.

Source of the values: ChEMBL document CHEMBL3988442, “University of Dundee, Small-Polar-MMV Screening Library” (2021).
